In the library only some 19% were active in any assay of this set; here they are far more common.
HT1080-NT tox: qHTS for induction of synthetic lethality in tumor cells producing 2HG: qHTS for the HT-1080-NT fibrosarcoma cell line; HT-1080-NT fibrosarcoma viability, CellTiter-Glo ATP luminescence, 48 h; Potency, µM (top dose mostly 46.1 µM), for the others: top-dose activity, negative = less viability, usual class: cytotoxic; 360,000 tested, 1.6% active; AID 686970, 2013;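 also: NT is the 2HG producing partner of a matched IDH1 knockdown line; potency is read from the fitted curve at half-maximal effect; 0% = DMSO-treated cells and -100% = media-only wells without cells; nearly all actives have a fitted effect of over 55% in size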
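Luminescent CellTiter-Glo readout after 48 hours of compound exposure at 37 degrees C defined viability of HT-1080-NT cells. Activity was normalized to DMSO wells and cell-free media wells; concentration-response curves were fitted and assigned curve classes.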
TDP1 cell noCPT: qHTS for Inhibitors of human tyrosyl-DNA phosphodiesterase 1 (TDP1): qHTS in cells in absence of CPT. DT40 Tdp1-/- hTDP1 cells, no CPT, ATP luminescence, 48 h. Potency, µM (titrated, usually from 46.2 µM), inactives show top-dose activity change, negative = growth inhibition, hits mostly inhibitors. 420,000 tested, 15% active; also: potency is read from the fitted curve at half-maximal effect; nearly all actives have a fitted effect of over 55% in size
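Cells were dispensed at 400 per well, compounds added by pin tool, plates incubated ≥48 hr at 37 °C, then CellTiter-Glo added for 30 min at room temperature before luminescence reading. Line: DT40 Tdp1-/- complemented with hTDP1; camptothecin omitted.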
TDP1 cell CPT: qHTS for Inhibitors of human tyrosyl-DNA phosphodiesterase 1 (TDP1): qHTS in cells in presence of CPT; Potency, µM (titrated, usually from 46.2 µM), for the others: top-dose activity change, negative = growth inhibition, most hits filed as inhibitors; chicken DT40 Tdp1-/-;hTDP1 cells + 20 nM CPT, ATP luminescence, 48 h; AID 686979, 2013; 420,000 tested, 12% active; also: potency is read from the fitted curve at half-maximal effect; nearly all actives have a fitted effect of over 55% in size
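Chicken DT40 Tdp1-/- cells stably complemented with human TDP1 were seeded at 400 cells/well in medium containing 20 nM camptothecin, exposed to pin-transferred compounds, and grown at 37 °C for at least 48 hr. Viability was read as ATP luminescence.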
HT1080 IDH1KD tx: qHTS for induction of synthetic lethality in tumor cells producing 2HG: qHTS for the HT-1080-IDH1KD cell line; 360,000 tested, 2% active; HT-1080 IDH1 knockdown viability, ATP luminescence, 48 h; Potency, µM (titrated, usually from 46.1 µM), for the others: top-dose activity, negative = toxicity, hits mostly cytotoxic;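 also: potency is read from the fitted curve at half-maximal effect; 0% = DMSO wells and -100% = cell-free medium wells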
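HT-1080-IDH1KD cells (IDH1 knocked down), 750/well in RPMI with 5% FBS, treated with compound 48 h at 37 degrees C. Viability by CellTiter-Glo luminescence, normalised to DMSO and no-cell wells; concentration-response curves classed.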
IL-1B inflam inh: qHTS for Inhibitors of Inflammasome Signaling: IL-1-beta AlphaLISA Primary Screen. activity change, % at 57.5 µM. 360,000 tested, 4.7% active. THP-1 LPS/ATP IL-1B secretion, AlphaLISA, 16 h; active compounds read low. AID 743279, 2014; in the data active = activity change below about -50%; inconclusive = mostly about -30% to -49%
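THP-1 cells pretreated 1 hr with compounds (up to 57.5 uM final), then stimulated with LPS (250 ng/mL final) plus ATP (1.25 mM final); secreted IL-1B measured by AlphaLISA after 16 hr, decreased signal indicating inhibition.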
Active calls of the source: *; ? = inconclusive; nt = no result shown; [ ] = remark or other dose. Unless noted, calls follow the shape of the dose curve; as a rule, active = well fitted curve in the direction sought with a large enough effect; inconclusive = small, poorly fitted or top-dose-only effect, or another doubt; inactive = no such curve, though single readings can be large; an effect the other way counts as inactive or inconclusive. Unless noted, % is scaled to controls: 0 for no effect and ±100 for the full control effect.

SMILES	HT1080-NT tox	TDP1 cell noCPT	TDP1 cell CPT	HT1080 IDH1KD tx	IL-1B inflam inh
COc1ccc2sc(-c3ccc(SC)cc3)c(C#CC(C)(C)O)c2c1	?	?	?	?	-9.5
COc1ccccc1N1CCN(C(=O)c2ccc3c(Cl)c4c(nc3c2)CCCC4)CC1	?	?	?	?	-87.1*
Cc1sc2ncnc(N3CCC(C(=O)N(C)CC(=O)Nc4ccccc4Br)CC3)c2c1C	-1.6%	?	?	-18.6%	?
CCCCN1C(=O)c2[nH]nc(-c3ccccc3O)c2C1c1ccc(OCc2ccccc2)cc1 (configuration not stated)	nt	?	18.4µM*	nt	nt
CCCCNC(=O)C[C@@H]1C[C@@]2(C(=O)OC)CCCCC=C2N(CCC2=CCCCC2)C1=O	-1.5%	18.4µM*	?	-20.7%	?
COc1ccc2c(c1)c(CC(=O)Nc1ccc(C)cc1)c(C)n2C(=O)c1ccc(Cl)cc1	-12.3%	20.6µM*	?	-16.5%	21.6
CCCCN(C(=O)CCCc1nc2ccccc2c(=O)[nH]1)c1c(N)n(CC(C)C)c(=O)[nH]c1=O	-0.8%	-5.4%	-5.9%	7.8%	0.6
CCN(C(=O)c1ccc2c(=O)n3c(nc2c1)CCCCC3)c1ccccc1C	-3.0%	?	?	13.8%	17.9
O=C(Nc1ccc(Cl)cc1)Nc1cccc2nsnc12	-4.8%	29.1µM*	?	-3.4%	?
Cc1cccnc1C1=NOC(Cc2ccccc2)C(=O)N1C (configuration not stated)	16.3%	-20.0%	-11.3%	15.5%	40.7
COc1ccccc1C(=O)NC(=S)Nc1cccc2cc(O)ccc12	?	-22.6%	?	?	-85.2*
Cc1onc(-c2ccccc2)c1C(=O)Nc1sccc1C#N	-20.6%	-16.2%	-5.3%	-23.1%	-64.8*
NC(=S)N/N=C1\CCOc2ccc(F)cc21	-7.8%	16.4µM*	?	?	?
O=C(NC(=S)Nc1ccc(N2CCOCC2)cc1)c1ccc2c(c1)OCCO2	-13.7%	23.1µM*	?	-19.1%	-1.6
COc1ccc(-c2csc(N(CCCN(C)C)C(=O)c3ccc(C)cc3)n2)cc1	?	16.4µM*	?	?	-78.7*
CCOc1ccc(CNS(=O)(=O)c2cc(-c3cc(C)no3)ccc2C)cc1OC	nt	?	-13.0%	nt	nt
COCCNC(=O)C1(C)CCN(C(=O)c2cccnc2Oc2ccccc2)C1 (configuration not stated)	?	0.0%	4.7%	27.5%	31.6
Cc1cc(C)n2nc(SCC(=O)NC(=O)c3ccc(OC(F)F)cc3)nc2n1	0.2%	-6.4%	-4.7%	15.1%	6.5
COc1ccc(NS(=O)(=O)c2ccc(-c3coc(C)n3)cc2)c(OC)c1	?	-28.9%	23.1µM*	?	16.1
COc1cc(C(=O)Nc2ccc(Cl)c(-c3nc4ncccc4o3)c2)cc(OC)c1OC	nt	16.4µM*	20.6µM*	nt	nt
Cc1ccc(C)c(S(=O)(=O)N2CCN(C(=O)C3CC3C)CC2)c1 (configuration not stated)	-1.2%	-27.7%	-12.1%	5.5%	-2.8
O=C(OCC(=O)C12CC3CC(CC(C3)C1)C2)c1cnccn1	0.2%	-8.1%	15.5%	-1.0%	7.0
COc1ccccc1N1CCN(C(=O)c2cnn(C(C)(C)C)c2C2CCN(C(=O)OC(C)(C)C)CC2)CC1	nt	-84.6%	16.4µM*	nt	nt
C[C@]12CCC3c4ccc(O)cc4CCC3C1CCC2OC(=O)CCC1CCCC1 (some centres not stated)	nt	1.7%	2.5%	nt	nt
COc1ccc(NC(=O)c2cc(-c3ccncc3)nc3ccccc23)c(OC)c1	?	?	?	?	-19.6

High-throughput results from PubChem.
